Reference: the supplement of paper PMC11634586
Counter-ions that a name gives are not always drawn.

tested on: NCI-H1688; test: inhibition of cell viability relative to untreated control (fraction); higher = stronger growth inhibition, active = 0.5 or more; conditions: 30 µM; 24 h
How it was run: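 Inhibition of cell viability appears as a fraction, based on viability relative to untreated cells. The assay used NCI-H1688 small cell lung cancer cells seeded in 96-well plates at 3 × 10^3 cells/well, treated one day later with a natural compound library (TargetMol) at 30 µM for 24 h at 37°C and 5% CO2. Absorbance at 450 nm with Cell Counting Kit-8 was recorded in triplicate.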

Compound	inhibition of cell viability
CN(C)[C@@H]1C(O)=C(C(N)=O)C(=O)[C@@]2(O)C(O)=C3C(=O)c4c(O)ccc(Cl)c4[C@@](C)(O)[C@H]3C[C@@H]12 [Chlortetracycline hydrochloride]	-0.0618 (inactive)
CC[C@@]1(O)C(=O)OCc2c1cc1n(c2=O)Cc2cc3cc(O)ccc3nc2-1 [10-Hydroxycamptothecin]	0.98 (active)
CC(C)(CO)C(O)C(=O)NCCCO (stereo not drawn) [Panthenol]	0.0837 (inactive)
CC[C@H](C)[C@H](N)C1=N[C@H](C(=O)N[C@@H](CC(C)C)C(=O)N[C@H](CCC(=O)O)C(=O)N[C@H](C(=O)N[C@H]2CCCCNC(=O)[C@H](CC(N)=O)NC(=O)[C@@H](CC(=O)O)NC(=O)[C@H](Cc3cnc[nH]3)NC(=O)[C@@H](Cc3ccccc3)NC(=O)[C@H]([C@@H](C)CC)NC(=O)[C@@H](CCCN)NC2=O)[C@@H](C)CC)CS1 [Bacitracin]	-0.0913 (inactive)
C=C(C)[C@@H]1CC[C@]2(C(=O)O)CC[C@]3(C)[C@H](CC[C@@H]4[C@@]5(C)CC[C@H](O)C(C)(C)[C@@H]5CC[C@]43C)[C@@H]12 [Betulinic acid]	0.622 (active)
CC(C)(CO)[C@@H](O)C(=O)NCCCO [Dexpanthenol]	-0.126 (inactive)
N[C@H]1C(O)O[C@H](CO)[C@@H](O)[C@@H]1O (stereo partly drawn) [Glucosamine hydrochloride]	0.0567 (inactive)
COc1cc(CCC(=O)O)ccc1O [Hydroferulic acid]	0.0171 (inactive)
OC[C@H]1O[C@@](CO)(O[C@H]2O[C@H](CO)[C@@H](O)[C@H](O)[C@H]2O)[C@@H](O[C@H]2O[C@H](CO)[C@@H](O)[C@H](O)[C@H]2O)[C@@H]1O [Melezitose]	-0.0856 (inactive)
C[C@@H]1O[C@@H](O[C@H]2C(=O)c3c(O)cc(O)cc3O[C@@H]2c2ccc(O)c(O)c2)[C@H](O)[C@H](O)[C@H]1O [Astilbin]	-0.0142 (inactive)
COc1ccc2c(C)cc(=O)oc2c1 [7-Methoxy-4-methylcoumarin]	-0.298 (inactive)
Nc1ncnc2c1ncn2[C@@H]1O[C@H](COP(=O)(O)OP(=O)(O)OP(=O)(O)O)[C@@H](O)[C@H]1O [Adenosine disodium triphosphate]	0.0565 (inactive)
COc1cc(C2Oc3cc([C@H]4Oc5cc(O)cc(O)c5C(=O)[C@@H]4O)ccc3OC2CO)ccc1O (stereo partly drawn) [Silymarin]	0.221 (inactive)
O=c1[nH]cnc2c1ncn2[C@H]1C[C@H](O)[C@@H](CO)O1 [2'-Deoxyinosine]	-0.00407 (inactive)
CC[C@]1(O)C[C@@H]2CN(CCc3c([nH]c4ccccc34)[C@@](C(=O)OC)(c3cc4c(cc3OC)N(C)[C@H]3[C@@](O)(C(=O)OC)[C@H](OC(C)=O)[C@]5(CC)C=CCN6CC[C@]43[C@@H]65)C2)C1 [Vinblastine sulfate]	0.764 (active)
CCNC(=O)CC[C@H](N)C(=O)O [L-Theanine]	-0.151 (inactive)
C=CC1=C(C)c2cc3[nH]c(cc4nc(cc5[nH]c(cc1n2)c(C)c5CCC(=O)O)C(CCC(=O)O)=C4C)c(C)c3C=C [Protoporphyrin IX]	0.863 (active)
Nc1ncnc2c1ncn2[C@@H]1O[C@H](CO)C[C@H]1O [Cordycepin]	-0.154 (inactive)
OC1OC[C@@H](O)[C@@H](O)[C@@H]1O (stereo partly drawn) [D(-)-Arabinose]	0.0239 (inactive)

Compound	inhibition of cell viability
O=C1C[C@@H](c2ccccc2)Oc2cc(O)cc(O)c21 [Pinocembrin]	-0.374 (inactive)
Cc1ncc(CO)c(CO)c1O [Pyridoxine]	0.0231 (inactive)
CC(C)=CCC/C(C)=C/CC/C(C)=C/CC/C(C)=C/CC/C(C)=C/CC/C(C)=C/CC/C(C)=C/CC/C(C)=C/CC/C(C)=C/CO [Solanesol]	0.301 (inactive)
NC(=O)NCCC[C@H](N)C(=O)O [Citrulline]	-0.126 (inactive)
OC[C@@H](O)[C@H](O)[C@H](O)[C@@H](O)CO [Dulcitol]	-0.284 (inactive)
OCCc1ccc(O)cc1 [Tyrosol]	0.0116 (inactive)
C#C[C@]1(O)CC[C@H]2[C@@H]3CCc4cc(O)ccc4[C@H]3CC[C@@]21C [Ethynyl estradiol]	0.639 (active)
C[C@H]1O[C@@H](O[C@H]2[C@@H](O)C[C@H](O[C@H]3[C@@H](O)C[C@H](O[C@H]4CC[C@@]5(C)[C@H](CC[C@@H]6[C@@H]5C[C@@H](O)[C@]5(C)[C@@H](C7=CC(=O)OC7)CC[C@]65O)C4)O[C@@H]3C)O[C@@H]2C)C[C@H](O)[C@@H]1O [Digoxin]	0.995 (active)
O=C(O)CCCC[C@@H]1CCSS1 [Thioctic acid]	-0.0532 (inactive)
OCc1c[nH]c2ccccc12 [Indole-3-carbinol]	0.0235 (inactive)
COc1c(O)cc2oc3cc(O)c(CC=C(C)C)c(O)c3c(=O)c2c1CC=C(C)C [Mangostin]	1 (active)
CC1(C)CCCC2(C)OC(=O)C=C12 (stereo not drawn) [Dihydroactinidiolide]	0.194 (inactive)
C/C=C(/C)C(=O)OC(C)(C)[C@@H]1Cc2c(ccc3ccc(=O)oc23)O1 [Columbianadin]	0.338 (inactive)
N[C@H]1C(O)O[C@H](CO)[C@@H](O)[C@@H]1O (stereo partly drawn) [Glucosamine]	-0.173 (inactive)
O=c1c(-c2ccc(O)cc2)coc2c([C@@H]3O[C@H](CO)[C@@H](O)[C@H](O)[C@H]3O)c(O)ccc12 [Puerarin (Kakonein)]	0.109 (inactive)
O=C1C=C(O)C(=O)c2ccccc21 [Lawsone]	-0.319 (inactive)
CCCCCCCCCCCCCCCCCCCCCCO [Behenic alcohol]	-0.0686 (inactive)
Oc1cc(O)c2c(c1)O[C@H](c1ccc(O)c(O)c1)[C@H](O)C2 [Epicatechin]	0.0727 (inactive)
CC(=O)c1c(O)cc(O)cc1O [Phloracetophenone]	0.00993 (inactive)
